# From publication PMC12136788
# Positions count from the first letter of the chain named. Over roughly 5,800 sequences, “enrichment r” has its median near 0.54; the highest 2% begin near 16. The sample holds the highest values, similar sequences and a random draw of the others, so the mix is not that of the screen.
# B1: ENSG00000070961:be:win_601|CDS|ENSG00000070961|bound_else_gene|NA|bound_elsewhere_windowed (ssRNA)
# RNA: GGGAGUUCUACAGUCCGACGAUCCAGGUCAUUCAGAUACCUGUAGCUGACAUUACUGUUGGAGAUAUUGCUCAAGUGAAAUAUGGUGAUCUUCUUCCAGCUGACGGCAUACUUAUUCAAGGCAACGAUCUUAAAAUUGAUGAACAACAGAGGAUUGAGCAUCA
# B2: chr11:10770493:10770605:+|CDS|ENSG00000198730|unk|FALSE|unique (ssRNA)
# RNA: GGGAGUUCUACAGUCCGACGAUCACAUGUGGCACCCAGUGAUACAGUUCUUAUGUUUAAUGUGGCCUUGGUCCUGCAAAGAUUAGCUACCUCUGUCCUGAAAGAUGAAAAAAGUAAUCUGAAGGAAGUACUUAAUGCUGUGAACAACAGAGGAUUGAGCAUCA
# B3: chr1:51919672:51919773:-|3pUTR|ENSG00000169213|unk|FALSE|unique (ssRNA)
# RNA: GGGAGUUCUACAGUCCGACGAUCUAUUCUUUGCCUGCCCCUGGGGUUCUCUGCAGAUGGUCCCAGUAAUAGAUACUCAGCACUAGACUAACAUAACAGGUCACUACACGGGUGCAGAAUCACUUUACAAAAGAAGACUCUGUUCAACAGAGGAUUGAGCAUCA
# B4: ENSG00000107863:be:win_5751|CDS|ENSG00000107863|bound_else_gene|NA|bound_elsewhere_windowed (ssRNA)
# RNA: GGGAGUUCUACAGUCCGACGAUCACCUGACCAAAUAAACGGAGAAAGCUUCCAGAACGUGAGCAAAAAUGCUAGUUCUGCAGCGAAUGCCCAACCUCAUAAACUGUCUGAAACCCCAGGCAGUAAAGCAGAGUUUCAUCCCUGCAACAGAGGAUUGAGCAUCA
# B5: chr1:113685846:113685948:+|3pUTR|ENSG00000081026|unk|FALSE|unique (ssRNA)
# RNA: GGGAGUUCUACAGUCCGACGAUCUAUAUACACUUGAGGUUCUGAUUAGAGAAAGAUCUGUAAAUUGCUCAUUAUUUUUUAUAUAGAUAUUUAAAAAAAACAGUUUAUGGCCUGCAUUUCUUUUACUGUCACAUUGGUUUAAUGCAACAGAGGAUUGAGCAUCA
# B6: chr21:14485227:14485911:-|three_prime_utr|ENSG00000155307|control|control|control (ssRNA)
# RNA: GGGAGUUCUACAGUCCGACGAUCCCCAACUAUAUAUCUACAGAUGCAUUCCAUUUUAACUCUUCUUGAGCUAAAACGUCAAAUAGGAGAGGAAGAUAAGAUAAAUAUUUGUAAAUAAAACCUAAAGUUUAAAUGUUUUAAUCUCAACAGAGGAUUGAGCAUCA
# B7: chr2:158176520:158176661:-|CDS|ENSG00000153237|control|control|control (ssRNA)
# RNA: GGGAGUUCUACAGUCCGACGAUCGCUGUUGUUGCUCAAUUUGAUCCUGUUAGAAUGAUGUCAGAUACAAUGGCAUCAAAAGCUAGAAUGGGCAUUGAAAUUGAAGAAGAAUUUAUUCUUCAAAAGCCACUCUUCACAUUGAAUCAACAGAGGAUUGAGCAUCA
# B8: chr2:151248206:151248307:-|3pUTR|ENSG00000184898|msi1|FALSE|unique (ssRNA)
# RNA: GGGAGUUCUACAGUCCGACGAUCUUUUUUUAAAGCAAAGAUUAAAUUCCCAUGUAAAACCUUCCUCCCUAUACAAAAAAGAAUAGCAGCAUUUUUAUCUUCAAUGACAAAGAAUUGAGUCCAAGAAAAUACUGUAUAAACCUUCAACAGAGGAUUGAGCAUCA
# B9: chr14:55048714:55048815:+|3pUTR|ENSG00000180008|msi1|FALSE|bound_elsewhere (ssRNA)
# RNA: GGGAGUUCUACAGUCCGACGAUCUUUCUAAUUUUGAACAGAUGACUCAGUCCUAAAUCUUUGCCUUUAUUUCCUAUAAAAUGUAGGUGAUACUUGUAACUCGACUUCCUGGAGUUAAUUCUUCAGCAAGAGGUGACCCUGGGACAACAGAGGAUUGAGCAUCA
# B10: chr9:72354534:72354635:-|3pUTR|ENSG00000107372|msi1|total|mutant (ssRNA)
# RNA: GGGAGUUCUACAGUCCGACGAUCGUCCCCGUUUUUACUUUUAUUCUUAAAGCAUUCAGUUUUGCUUUCAAUUUUAUGUACCUCCGUUCUGAGUCCGACCUGCAGAUGUGUACAGACCGUUCAUAUUUAUGUAUUGCACAUAAUCAACAGAGGAUUGAGCAUCA
# B11: chr10:95311796:95311897:-|3pUTR|ENSG00000095637|unk|FALSE|unique (ssRNA)
# RNA: GGGAGUUCUACAGUCCGACGAUCCAGACAUAGAUUUUUCUGUUCAUUUAUUUUUCUUCAUUGCAGUGGAUUGAUUUGAUAAAUAGAUGUGUUGAAUUACUACAUUUGCUGUACAUAUUAUUUAAUAAACUUUAUUCAGAAUUGCAACAGAGGAUUGAGCAUCA
# B12: chr9:72354534:72354635:-|3pUTR|ENSG00000107372|msi1|FALSE|unique (ssRNA)
# RNA: B10 RNA with C28U, C29A, C83U, C84A, C94U, C95A, C116U, C117A
# B13: ENSG00000070961:be:win_5651|3pUTR|ENSG00000070961|bound_else_gene|NA|bound_elsewhere_windowed (ssRNA)
# RNA: GGGAGUUCUACAGUCCGACGAUCGUUUCUAGUCUUGGUUUUGCCAUUAAUGUGCUGCAUGAUCUUGGGAAAAUCAUUUACCCUAAAUAAGGGUGGUGGACUAUCUUGAAGAACCCUUUCAACUCUAAAAAUUGACCCUAUCAACAACAGAGGAUUGAGCAUCA
# B14: chr1:17068045:17068226:-|3pUTR|ENSG00000117115|msi1|FALSE|unique (ssRNA)
# RNA: GGGAGUUCUACAGUCCGACGAUCCUCCUUCCACUGCCUUGACUUUCUUCCUUUUUAUUCCUGGUGCCAUCUGUCCAGGCAGCUAGACAAGAACUUGUUCGCCAGCAGCCAGAUUCAGGCCUUCCCAGGGGCAUAAUAAGUGACCAACAGAGGAUUGAGCAUCA
# B15: chr17:18209558:18209659:+|3pUTR|ENSG00000091542|msi1|FALSE|unique (ssRNA)
# RNA: GGGAGUUCUACAGUCCGACGAUCGGUAGCUUCUAUCCACUCAGAUCCUGGAAGGCAGCAAGGUUUUGUGGAUCUAGAUUCAUUAGGAAUGUCUUCUUGUCAGCCAGGCCAGGACCCGGGCUUGCCAAGAGCAGAGGCCCUCCCCAACAGAGGAUUGAGCAUCA
# B16: chr19:14119889:14120036:-|3pUTR|ENSG00000105011|msi1|total|mutant (ssRNA)
# RNA: GGGAGUUCUACAGUCCGACGAUCAGCAGACCCACUCCAGCUUUCUGGUGUCACAGGCGGGAAUGUCCGUCCGCCGGCCGACUCCGAUCCCAUUUCUGUCCUGCUCCCAGGAAGAUUCUCCGGUCCUCUUCAAUCCAGCAGCCCCAACAGAGGAUUGAGCAUCA
# B17: ENSG00000165672:stop:overlap|stop_codon|ENSG00000165672|stop_codon|NA|stop_codon (ssRNA)
# RNA: GGGAGUUCUACAGUCCGACGAUCCUCCUACGAUCAAGCCAAGUCCAGCUGCUUCCAAAGAGUACUUUCAGAAGGUAAAUCAGUAGAUCACCCAUGUGUAUCUGCACCUUCUCAACUGAGAGAAGAACCACAGUUGAAACCUGCCAACAGAGGAUUGAGCAUCA
# B18: chr19:14119889:14120036:-|3pUTR|ENSG00000105011|msi1|FALSE|unique (ssRNA)
# RNA: GGGAGUUCUACAGUCCGACGAUCAGCAGACCCACUCCAGCUUUCUGGUGUCACAGGCGGGAAUGUUAGUUAGUAGGUAGACUUAGAUCCCAUUUCUGUCCUGCUCCCAGGAAGAUUCUUAGGUCCUCUUCAAUCCAGCAGCCCCAACAGAGGAUUGAGCAUCA
# B19: chr2:1633339:1633490:-|3pUTR|ENSG00000130508|msi1|total|mutant (ssRNA)
# RNA: GGGAGUUCUACAGUCCGACGAUCUUCAUAAGCCACAUUCCGAAACAGGUUUGCUUUCAGCUGUCACUUGCACACAUACUGCCCCGUUGUGAACCAAAUGUGAAAAAACCUCCUUCAUCCCAUUGUGUAUCUGAUACCUGCCGACAACAGAGGAUUGAGCAUCA
# B20: ENSG00000113300:stop:overlap|stop_codon|ENSG00000113300|stop_codon|NA|stop_codon (ssRNA)
# RNA: GGGAGUUCUACAGUCCGACGAUCUGGAGCUCUUACUGCCUUUCCUGCCCCAAGUCAACGGCAUCCACCUUCCUGGCAGGAGGUAGUCAAGCACCUUCAGAGGACAGCCUUGAUUCACUUGUAAACUUGUGAAAAUCUGAACAUCAACAGAGGAUUGAGCAUCA
# B21: ENSG00000198589:be:win_3651|CDS|ENSG00000198589|bound_else_gene|NA|bound_elsewhere_windowed (ssRNA)
# RNA: GGGAGUUCUACAGUCCGACGAUCCCUCACUAGAGAAACCAAAUUAAUUAAUGAUUGUCAUGGUAGUGUCUCUGAGGCUUCUUCUGAGCAAAAGAUUGCGAAGUUGGAUGUUUCCAAUGUUGCUACAGAUACUGAGAGGCUGGACAACAGAGGAUUGAGCAUCA
# B22: ENSG00000147536:stop:overlap|stop_codon|ENSG00000147536|stop_codon|NA|stop_codon (ssRNA)
# RNA: GGGAGUUCUACAGUCCGACGAUCUCCGCUACGUCCUCAGCAGCUACUUGCGGUGUCGCCUCAUGAAGUUCCCAAACCAGAUCUAGAUUCUUACGUGUUUCUGAGAGUGAGAGAACGACAAGAAAACAUACUGGUAGAACCAGACAACAGAGGAUUGAGCAUCA
# B23: chr20:50583650:50583751:+|3pUTR|ENSG00000196396|msi1|FALSE|unique (ssRNA)
# RNA: GGGAGUUCUACAGUCCGACGAUCUUCCUAAGCCUGUUGCUGAAGUCAUUGUCGCUCAGCAAUAGGGUGCAGUUUUCCAGGAAUAGGCAUUUGCCUAAUUCCUGGCAUGACACUCUAGUGACUUCCUGGUGAGGCCCAGCCUGUCAACAGAGGAUUGAGCAUCA
# B24: chr8:17644361:17644462:-|3pUTR|ENSG00000129422|msi1|FALSE|bound_elsewhere (ssRNA)
# RNA: GGGAGUUCUACAGUCCGACGAUCCAACAUUGUGAUGUCAGUAUUUACUAAUCUACAUUCAGUGGCUGUACAAAUAACAGCUGUAGUAAGAAGAGAUUCAGGAUGCUAGAGGUGAAUAUUUGGGUCAUUUACAUGUACACUACACAACAGAGGAUUGAGCAUCA
# B25: chr15:44665791:44665971:-|CDS|ENSG00000229474|control|control|control (ssRNA)
# RNA: GGGAGUUCUACAGUCCGACGAUCGAUCUGUUUGUUCUGGAAUACGUGUAUGUGGGAAGUUGAAUCAUCAGACACUAGCUACAUAGACUAUGUUUACAGGGAUCCAGAGAGUCUGAAGACAUUUCUUAUGCCUUUAUAUAUUGGCAACAGAGGAUUGAGCAUCA
# B26: chr4:75800632:75800752:+|CDS|ENSG00000138768|unk|total|mutant (ssRNA)
# RNA: GGGAGUUCUACAGUCCGACGAUCAAACAACUGAUUGAGAAGAGGAUUGGCAAAGAGAAUUUCACCGAGAAACCCGGAUUUAUCCGCAAACAUGAGUUGUAUUCCAGAGCAUCUCAGAAACCCCAGCCAAACUUUCCCAGUCCACAACAGAGGAUUGAGCAUCA
# B27: chr3:45095346:45095568:-|CDS|ENSG00000163814|control|control|control (ssRNA)
# RNA: GGGAGUUCUACAGUCCGACGAUCAAACAGAGCCGCAAGUUUGUCCCUGGCUGUUUCGUGUGUCUAGAAUCUCGGACCUGCAGUAGCAACCUCACCCUGACAUCUGGCUCCAAACACAAAAUCUCCUUCCUUUGUGAUGAUCUGCAACAGAGGAUUGAGCAUCA
# B28: chr1:17407970:17408071:-|3pUTR|ENSG00000179051|msi1|total|mutant (ssRNA)
# RNA: GGGAGUUCUACAGUCCGACGAUCGGGUACCGUUCUGCUGACCCAGCUCCCUUCCGUCACGUUUGCUUGGCUCUGGUACCAAACCGUUGGGAUUACCGAAGAGUCCCCUUCCUUGCGUGUCAGCACGGAUGCUGUGACUGCCACCAACAGAGGAUUGAGCAUCA
# B29: chr9:19276226:19276327:+|CDS|ENSG00000137145|unk|total|mutant (ssRNA)
# RNA: GGGAGUUCUACAGUCCGACGAUCCUUUGUCGCCGCUGGUCUCACUGACACAUCUACUCUUUUGGAUCAAGAAAUAAAUCGUUCCGAUACUAAGUCAACUGGACCUAAAGCUCCAAUUACAGACAUUGCCAUUAUUAUCAAAUCCAACAGAGGAUUGAGCAUCA
# Molecular target: MSI1 full-length (mouse, UniProt Q61474 1-362)
# Sequence (Q61474 whole entry): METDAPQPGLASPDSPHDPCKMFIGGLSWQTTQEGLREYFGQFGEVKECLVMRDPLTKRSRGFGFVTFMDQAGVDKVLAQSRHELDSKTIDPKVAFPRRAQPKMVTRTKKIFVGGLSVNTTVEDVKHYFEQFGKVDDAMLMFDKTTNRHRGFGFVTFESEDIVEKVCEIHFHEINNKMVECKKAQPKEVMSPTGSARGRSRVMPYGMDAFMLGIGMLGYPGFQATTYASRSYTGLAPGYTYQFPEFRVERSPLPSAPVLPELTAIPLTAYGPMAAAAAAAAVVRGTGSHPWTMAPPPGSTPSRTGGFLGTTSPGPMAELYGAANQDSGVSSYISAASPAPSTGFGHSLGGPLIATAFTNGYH
# Assay: nsRBNS (natural sequence RNA bind-n-seq); RBNS binding buffer (assumed for nsRBNS): 25 mM Tris pH 7.5, 150 mM KCl, 3 mM MgCl2, 0.01% Triton X-100, 500 ug/ml BSA, 20 U/ml SUPERase-In, 4 C; UNK is unkempt and MSI1 is Musashi-1; names of the RNAs are library labels; protein concentration not given here; high values mean tight binding
row,Binder,binding signal [enrichment R]
1,B1,0.234
2,B2,0.659
3,B3,0.896
4,B4,0.256
5,B5,13.4
6,B6,1.2
7,B7,0.406
8,B8,0.494
9,B9,0.258
10,B10,1.52
11,B11,2.8
12,B12,42.6
13,B13,0.357
14,B14,0.526
15,B15,1.93
16,B16,0.641
17,B17,0.684
18,B18,38.2
19,B19,0.388
20,B20,38.7
21,B21,0.605
22,B22,26.3
23,B23,0.237
24,B24,0.442
25,B25,0.282
26,B26,0.541
27,B27,0.476
28,B28,0.479
29,B29,0.315
